In ChEMBL document CHEMBL2218924, “A broad activity screen in support of a chemogenomic map for kinase signalling research and drug discovery” (Biochem J, 2013):

How the values were obtained:
[1] = biological target: T1, Testis-specific serine/threonine-protein kinase 1 (Homo sapiens) (UniProt Q9BXA7); conditions: at 10 µM
T1 sequence (whole entry): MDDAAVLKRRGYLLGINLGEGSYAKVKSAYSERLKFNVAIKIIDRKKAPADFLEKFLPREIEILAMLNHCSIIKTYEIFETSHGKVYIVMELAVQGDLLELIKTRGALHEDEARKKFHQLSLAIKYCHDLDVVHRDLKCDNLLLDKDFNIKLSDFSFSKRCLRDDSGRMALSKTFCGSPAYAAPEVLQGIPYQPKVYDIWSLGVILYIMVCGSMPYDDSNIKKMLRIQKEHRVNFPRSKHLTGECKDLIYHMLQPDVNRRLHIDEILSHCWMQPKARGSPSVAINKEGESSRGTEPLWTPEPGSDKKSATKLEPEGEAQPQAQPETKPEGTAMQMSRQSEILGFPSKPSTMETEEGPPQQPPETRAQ

[2] = biological target: T2, Testis-specific serine/threonine-protein kinase 2 (Homo sapiens) (UniProt Q96PF2); conditions: at 10 µM
T2 sequence (whole entry): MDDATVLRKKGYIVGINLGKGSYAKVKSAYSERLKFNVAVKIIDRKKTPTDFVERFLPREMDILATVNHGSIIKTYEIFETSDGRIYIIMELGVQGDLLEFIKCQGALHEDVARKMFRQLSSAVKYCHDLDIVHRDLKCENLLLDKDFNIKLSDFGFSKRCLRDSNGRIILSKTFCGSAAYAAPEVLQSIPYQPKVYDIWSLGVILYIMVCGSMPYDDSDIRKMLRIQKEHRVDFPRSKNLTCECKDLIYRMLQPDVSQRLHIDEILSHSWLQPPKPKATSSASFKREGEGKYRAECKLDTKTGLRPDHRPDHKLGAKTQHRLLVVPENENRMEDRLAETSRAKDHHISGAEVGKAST

[3] = biological target: T3, Tyrosine-protein kinase Tec (Homo sapiens) (UniProt P42680); conditions: at 10 µM
T3 sequence (whole entry): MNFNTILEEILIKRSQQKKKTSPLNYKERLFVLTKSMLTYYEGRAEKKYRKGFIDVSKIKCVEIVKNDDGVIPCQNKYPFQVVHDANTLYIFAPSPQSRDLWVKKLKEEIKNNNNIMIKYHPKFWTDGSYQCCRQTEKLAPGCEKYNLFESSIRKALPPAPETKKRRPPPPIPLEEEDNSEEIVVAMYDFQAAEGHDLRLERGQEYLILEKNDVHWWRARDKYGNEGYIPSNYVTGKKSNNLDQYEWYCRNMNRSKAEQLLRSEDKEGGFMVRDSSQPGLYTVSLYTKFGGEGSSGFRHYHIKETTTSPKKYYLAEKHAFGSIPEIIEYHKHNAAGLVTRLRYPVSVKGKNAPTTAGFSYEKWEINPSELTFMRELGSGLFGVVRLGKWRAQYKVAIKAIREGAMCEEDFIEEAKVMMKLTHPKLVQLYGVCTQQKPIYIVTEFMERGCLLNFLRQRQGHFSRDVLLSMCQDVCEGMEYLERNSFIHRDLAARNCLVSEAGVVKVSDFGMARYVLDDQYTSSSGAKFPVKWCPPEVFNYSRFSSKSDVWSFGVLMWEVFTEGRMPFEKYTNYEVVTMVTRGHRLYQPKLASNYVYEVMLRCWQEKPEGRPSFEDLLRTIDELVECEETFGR

[4] = biological target: Angiopoietin-1 receptor (Homo sapiens) (UniProt Q02763); conditions: at 1 µM
[5] = biological target: Angiopoietin-1 receptor (Homo sapiens) (UniProt Q02763); conditions: at 10 µM
[6] = biological target: High affinity nerve growth factor receptor (Homo sapiens) (UniProt P04629); conditions: at 1 µM
[7] = biological target: High affinity nerve growth factor receptor (Homo sapiens) (UniProt P04629); conditions: at 10 µM
[8] = biological target: BDNF/NT-3 growth factors receptor (Homo sapiens) (UniProt Q16620); conditions: at 1 µM
[9] = biological target: BDNF/NT-3 growth factors receptor (Homo sapiens) (UniProt Q16620); conditions: at 10 µM
[10] = biological target: T4, Tyrosine-protein kinase TXK (Homo sapiens) (UniProt P42681); conditions: at 1 µM
T4 sequence (whole entry): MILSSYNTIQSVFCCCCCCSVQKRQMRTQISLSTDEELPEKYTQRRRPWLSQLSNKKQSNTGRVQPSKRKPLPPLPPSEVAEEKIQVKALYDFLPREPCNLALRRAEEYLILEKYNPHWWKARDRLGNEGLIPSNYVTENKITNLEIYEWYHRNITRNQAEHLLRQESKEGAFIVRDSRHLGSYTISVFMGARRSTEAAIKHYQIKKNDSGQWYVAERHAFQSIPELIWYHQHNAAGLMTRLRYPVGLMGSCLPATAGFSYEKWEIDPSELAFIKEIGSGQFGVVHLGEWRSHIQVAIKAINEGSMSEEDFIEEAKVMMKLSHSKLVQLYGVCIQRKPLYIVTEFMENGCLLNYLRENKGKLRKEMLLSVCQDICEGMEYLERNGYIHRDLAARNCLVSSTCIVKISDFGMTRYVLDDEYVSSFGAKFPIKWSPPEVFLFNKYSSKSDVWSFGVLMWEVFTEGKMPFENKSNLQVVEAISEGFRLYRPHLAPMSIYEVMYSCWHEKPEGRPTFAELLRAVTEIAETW

[11] = biological target: T4, Tyrosine-protein kinase TXK (Homo sapiens); conditions: at 10 µM
[12] = biological target: T5, Serine/threonine-protein kinase ULK2 (Homo sapiens) (UniProt Q8IYT8); conditions: at 10 µM
T5 sequence (whole entry): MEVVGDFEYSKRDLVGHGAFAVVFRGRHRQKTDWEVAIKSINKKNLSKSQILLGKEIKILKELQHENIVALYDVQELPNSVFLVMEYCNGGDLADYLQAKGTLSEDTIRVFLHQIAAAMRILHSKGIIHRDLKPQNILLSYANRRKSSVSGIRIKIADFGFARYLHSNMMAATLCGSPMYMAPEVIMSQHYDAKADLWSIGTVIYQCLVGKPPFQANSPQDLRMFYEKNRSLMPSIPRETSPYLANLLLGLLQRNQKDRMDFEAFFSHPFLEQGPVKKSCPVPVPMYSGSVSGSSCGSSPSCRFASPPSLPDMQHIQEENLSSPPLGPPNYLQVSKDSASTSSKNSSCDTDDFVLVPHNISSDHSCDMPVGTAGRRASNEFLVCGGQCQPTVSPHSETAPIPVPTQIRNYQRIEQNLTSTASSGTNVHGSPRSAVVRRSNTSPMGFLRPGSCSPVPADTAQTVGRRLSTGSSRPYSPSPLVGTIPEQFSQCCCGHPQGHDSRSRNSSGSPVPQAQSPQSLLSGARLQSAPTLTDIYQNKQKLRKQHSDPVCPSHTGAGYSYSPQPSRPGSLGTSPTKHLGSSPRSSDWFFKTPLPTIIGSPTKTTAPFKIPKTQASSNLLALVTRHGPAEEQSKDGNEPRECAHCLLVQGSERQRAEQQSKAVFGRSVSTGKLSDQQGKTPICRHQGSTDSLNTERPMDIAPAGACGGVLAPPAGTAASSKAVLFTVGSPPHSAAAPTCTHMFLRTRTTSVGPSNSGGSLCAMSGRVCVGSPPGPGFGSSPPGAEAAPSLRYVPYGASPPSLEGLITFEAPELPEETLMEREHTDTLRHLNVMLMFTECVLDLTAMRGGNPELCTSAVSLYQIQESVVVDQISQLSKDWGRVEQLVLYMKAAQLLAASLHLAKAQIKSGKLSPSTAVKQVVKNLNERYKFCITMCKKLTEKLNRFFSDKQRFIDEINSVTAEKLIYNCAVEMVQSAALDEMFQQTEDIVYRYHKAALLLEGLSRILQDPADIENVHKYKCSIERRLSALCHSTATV

[13] = biological target: T6, Serine/threonine-protein kinase ULK3 (Homo sapiens) (UniProt Q6PHR2); conditions: at 10 µM
T6 sequence (whole entry): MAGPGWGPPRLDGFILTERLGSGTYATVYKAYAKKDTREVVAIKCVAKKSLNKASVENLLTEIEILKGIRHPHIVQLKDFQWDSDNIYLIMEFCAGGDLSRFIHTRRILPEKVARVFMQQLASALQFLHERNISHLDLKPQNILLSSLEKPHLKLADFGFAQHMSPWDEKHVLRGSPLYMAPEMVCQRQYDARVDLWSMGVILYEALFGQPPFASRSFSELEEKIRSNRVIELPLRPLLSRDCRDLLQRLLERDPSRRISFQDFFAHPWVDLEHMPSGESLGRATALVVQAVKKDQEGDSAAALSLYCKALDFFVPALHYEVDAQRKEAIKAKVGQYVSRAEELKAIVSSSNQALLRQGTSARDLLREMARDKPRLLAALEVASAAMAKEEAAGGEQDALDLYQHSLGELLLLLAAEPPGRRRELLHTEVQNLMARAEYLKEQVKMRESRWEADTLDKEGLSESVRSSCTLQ

[14] = biological target: Serine/threonine-protein kinase VRK2 (Homo sapiens) (UniProt Q86Y07); conditions: at 1 µM
[15] = biological target: Serine/threonine-protein kinase VRK2 (Homo sapiens) (UniProt Q86Y07); conditions: at 10 µM
[16] = biological target: Serine/threonine-protein kinase WNK2 (Homo sapiens) (UniProt Q9Y3S1); conditions: at 1 µM;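 note: residual WNK2 kinase activity expressed as percent of uninhibited control, assayed in MOPS buffer at pH 7.0 containing EDTA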
[17] = biological target: T1, Testis-specific serine/threonine-protein kinase 1 (Homo sapiens); conditions: at 1 µM
[18] = biological target: T3, Tyrosine-protein kinase Tec (Homo sapiens); conditions: at 1 µM
[19] = biological target: T5, Serine/threonine-protein kinase ULK2 (Homo sapiens); conditions: at 1 µM
[20] = biological target: T6, Serine/threonine-protein kinase ULK3 (Homo sapiens); conditions: at 1 µM

Chain of Angiopoietin-1 receptor (Homo sapiens) (Q02763 whole entry): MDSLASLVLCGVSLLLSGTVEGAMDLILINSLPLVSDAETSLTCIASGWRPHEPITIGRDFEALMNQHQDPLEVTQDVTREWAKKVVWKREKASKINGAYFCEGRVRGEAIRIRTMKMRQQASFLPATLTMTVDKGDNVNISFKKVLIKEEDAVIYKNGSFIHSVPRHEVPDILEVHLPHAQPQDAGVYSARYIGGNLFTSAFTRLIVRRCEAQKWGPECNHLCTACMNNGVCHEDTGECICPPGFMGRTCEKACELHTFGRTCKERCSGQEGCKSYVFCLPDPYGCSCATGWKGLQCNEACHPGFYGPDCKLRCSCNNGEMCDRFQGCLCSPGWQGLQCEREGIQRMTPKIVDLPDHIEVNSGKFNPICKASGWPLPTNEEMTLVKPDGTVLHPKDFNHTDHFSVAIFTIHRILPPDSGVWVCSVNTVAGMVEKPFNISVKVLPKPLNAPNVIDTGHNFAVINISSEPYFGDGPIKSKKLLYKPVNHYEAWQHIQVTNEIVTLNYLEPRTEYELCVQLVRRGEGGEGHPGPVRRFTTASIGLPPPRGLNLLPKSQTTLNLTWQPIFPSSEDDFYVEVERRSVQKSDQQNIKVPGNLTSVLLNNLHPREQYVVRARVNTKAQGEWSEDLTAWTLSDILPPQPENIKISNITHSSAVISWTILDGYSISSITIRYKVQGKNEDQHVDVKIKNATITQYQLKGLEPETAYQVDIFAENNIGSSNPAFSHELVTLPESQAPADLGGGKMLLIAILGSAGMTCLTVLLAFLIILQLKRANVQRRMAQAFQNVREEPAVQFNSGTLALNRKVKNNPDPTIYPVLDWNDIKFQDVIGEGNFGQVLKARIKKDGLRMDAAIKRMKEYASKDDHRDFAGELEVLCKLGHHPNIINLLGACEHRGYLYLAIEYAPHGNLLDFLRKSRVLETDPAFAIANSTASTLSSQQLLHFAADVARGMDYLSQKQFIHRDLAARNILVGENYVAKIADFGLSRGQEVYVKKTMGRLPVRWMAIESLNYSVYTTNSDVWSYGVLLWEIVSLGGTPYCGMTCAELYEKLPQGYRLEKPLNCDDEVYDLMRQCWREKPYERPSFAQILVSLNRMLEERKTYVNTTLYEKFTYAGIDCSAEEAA
Chain of BDNF/NT-3 growth factors receptor (Homo sapiens) (Q16620 32-822 limits assumed): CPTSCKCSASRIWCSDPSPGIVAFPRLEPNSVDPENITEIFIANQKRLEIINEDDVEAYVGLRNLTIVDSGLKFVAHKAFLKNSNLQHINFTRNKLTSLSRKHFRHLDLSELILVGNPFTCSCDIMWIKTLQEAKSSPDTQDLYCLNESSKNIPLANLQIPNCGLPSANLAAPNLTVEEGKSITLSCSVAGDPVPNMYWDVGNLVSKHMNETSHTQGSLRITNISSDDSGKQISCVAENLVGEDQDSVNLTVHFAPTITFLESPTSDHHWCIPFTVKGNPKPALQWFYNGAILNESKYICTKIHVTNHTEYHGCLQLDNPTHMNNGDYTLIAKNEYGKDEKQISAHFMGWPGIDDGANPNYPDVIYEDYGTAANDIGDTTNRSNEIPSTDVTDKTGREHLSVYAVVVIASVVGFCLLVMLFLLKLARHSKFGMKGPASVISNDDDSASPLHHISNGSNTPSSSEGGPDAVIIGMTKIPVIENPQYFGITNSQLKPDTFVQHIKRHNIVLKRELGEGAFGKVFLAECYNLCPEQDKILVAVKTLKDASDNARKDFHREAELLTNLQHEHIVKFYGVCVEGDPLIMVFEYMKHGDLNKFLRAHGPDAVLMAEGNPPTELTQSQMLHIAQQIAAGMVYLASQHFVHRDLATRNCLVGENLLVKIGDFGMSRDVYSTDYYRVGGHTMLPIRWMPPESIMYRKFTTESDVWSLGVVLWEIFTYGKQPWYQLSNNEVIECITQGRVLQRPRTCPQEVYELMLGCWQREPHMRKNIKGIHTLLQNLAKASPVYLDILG
Chain of Serine/threonine-protein kinase WNK2 (Homo sapiens) (Q9Y3S1 whole entry): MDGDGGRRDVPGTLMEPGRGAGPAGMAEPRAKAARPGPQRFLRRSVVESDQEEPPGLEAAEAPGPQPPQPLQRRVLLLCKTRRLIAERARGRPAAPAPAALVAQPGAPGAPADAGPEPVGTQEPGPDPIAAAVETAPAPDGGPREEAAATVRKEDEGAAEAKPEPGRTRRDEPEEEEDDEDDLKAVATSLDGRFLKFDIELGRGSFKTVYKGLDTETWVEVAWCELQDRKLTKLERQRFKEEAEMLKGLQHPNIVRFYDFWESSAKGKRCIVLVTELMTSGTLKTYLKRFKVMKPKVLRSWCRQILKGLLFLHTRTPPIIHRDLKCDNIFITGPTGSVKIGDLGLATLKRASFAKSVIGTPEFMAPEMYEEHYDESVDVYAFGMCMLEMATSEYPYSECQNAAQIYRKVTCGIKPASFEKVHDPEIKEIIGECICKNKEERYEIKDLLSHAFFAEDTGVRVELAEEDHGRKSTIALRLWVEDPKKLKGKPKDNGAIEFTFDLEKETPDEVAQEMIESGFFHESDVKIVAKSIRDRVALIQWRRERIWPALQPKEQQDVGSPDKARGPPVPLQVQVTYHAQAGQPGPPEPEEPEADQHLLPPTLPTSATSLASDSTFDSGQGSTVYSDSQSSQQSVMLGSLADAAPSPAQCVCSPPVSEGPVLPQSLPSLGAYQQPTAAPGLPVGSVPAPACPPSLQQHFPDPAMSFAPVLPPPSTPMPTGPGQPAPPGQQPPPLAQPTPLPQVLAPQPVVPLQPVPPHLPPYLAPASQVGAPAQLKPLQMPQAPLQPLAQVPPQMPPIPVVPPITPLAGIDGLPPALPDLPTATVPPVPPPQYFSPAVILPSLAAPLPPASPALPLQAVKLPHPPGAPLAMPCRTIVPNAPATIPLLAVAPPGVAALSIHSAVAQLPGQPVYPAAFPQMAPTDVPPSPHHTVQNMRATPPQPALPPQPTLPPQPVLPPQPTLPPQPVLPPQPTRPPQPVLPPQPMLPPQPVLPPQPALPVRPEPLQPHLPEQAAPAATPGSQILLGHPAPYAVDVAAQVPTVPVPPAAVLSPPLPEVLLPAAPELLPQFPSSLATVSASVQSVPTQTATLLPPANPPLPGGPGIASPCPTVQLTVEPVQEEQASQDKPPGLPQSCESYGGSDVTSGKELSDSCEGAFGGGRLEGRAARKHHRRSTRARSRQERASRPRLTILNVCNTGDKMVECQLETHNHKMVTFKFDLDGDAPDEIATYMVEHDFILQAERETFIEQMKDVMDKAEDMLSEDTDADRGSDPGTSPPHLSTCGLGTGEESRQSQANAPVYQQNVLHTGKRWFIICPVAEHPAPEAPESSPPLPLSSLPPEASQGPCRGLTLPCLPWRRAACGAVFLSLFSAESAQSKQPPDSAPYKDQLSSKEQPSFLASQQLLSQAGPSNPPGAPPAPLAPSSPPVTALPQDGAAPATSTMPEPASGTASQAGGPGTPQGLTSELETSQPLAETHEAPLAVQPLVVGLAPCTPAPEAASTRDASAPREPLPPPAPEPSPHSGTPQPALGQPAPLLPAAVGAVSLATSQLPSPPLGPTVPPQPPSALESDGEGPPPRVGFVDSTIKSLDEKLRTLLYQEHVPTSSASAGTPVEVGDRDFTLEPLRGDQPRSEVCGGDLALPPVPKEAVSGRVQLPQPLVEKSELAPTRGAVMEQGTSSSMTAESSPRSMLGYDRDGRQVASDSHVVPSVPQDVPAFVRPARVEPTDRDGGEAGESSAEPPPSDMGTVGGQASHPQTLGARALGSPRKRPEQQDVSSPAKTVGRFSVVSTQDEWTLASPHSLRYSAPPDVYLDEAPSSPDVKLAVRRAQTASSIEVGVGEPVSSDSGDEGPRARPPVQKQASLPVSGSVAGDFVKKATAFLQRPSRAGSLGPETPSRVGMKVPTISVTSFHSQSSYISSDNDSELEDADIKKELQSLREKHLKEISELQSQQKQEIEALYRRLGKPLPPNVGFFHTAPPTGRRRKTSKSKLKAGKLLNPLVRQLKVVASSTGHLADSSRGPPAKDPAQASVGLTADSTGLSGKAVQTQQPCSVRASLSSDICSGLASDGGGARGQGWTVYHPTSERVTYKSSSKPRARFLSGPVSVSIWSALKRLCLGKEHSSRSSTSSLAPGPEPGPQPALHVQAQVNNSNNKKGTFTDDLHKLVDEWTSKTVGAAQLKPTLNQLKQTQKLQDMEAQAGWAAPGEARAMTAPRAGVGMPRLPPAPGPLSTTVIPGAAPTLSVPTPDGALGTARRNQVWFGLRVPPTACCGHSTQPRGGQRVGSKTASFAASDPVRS
Chain of High affinity nerve growth factor receptor (Homo sapiens) (P04629 33-796 limits assumed): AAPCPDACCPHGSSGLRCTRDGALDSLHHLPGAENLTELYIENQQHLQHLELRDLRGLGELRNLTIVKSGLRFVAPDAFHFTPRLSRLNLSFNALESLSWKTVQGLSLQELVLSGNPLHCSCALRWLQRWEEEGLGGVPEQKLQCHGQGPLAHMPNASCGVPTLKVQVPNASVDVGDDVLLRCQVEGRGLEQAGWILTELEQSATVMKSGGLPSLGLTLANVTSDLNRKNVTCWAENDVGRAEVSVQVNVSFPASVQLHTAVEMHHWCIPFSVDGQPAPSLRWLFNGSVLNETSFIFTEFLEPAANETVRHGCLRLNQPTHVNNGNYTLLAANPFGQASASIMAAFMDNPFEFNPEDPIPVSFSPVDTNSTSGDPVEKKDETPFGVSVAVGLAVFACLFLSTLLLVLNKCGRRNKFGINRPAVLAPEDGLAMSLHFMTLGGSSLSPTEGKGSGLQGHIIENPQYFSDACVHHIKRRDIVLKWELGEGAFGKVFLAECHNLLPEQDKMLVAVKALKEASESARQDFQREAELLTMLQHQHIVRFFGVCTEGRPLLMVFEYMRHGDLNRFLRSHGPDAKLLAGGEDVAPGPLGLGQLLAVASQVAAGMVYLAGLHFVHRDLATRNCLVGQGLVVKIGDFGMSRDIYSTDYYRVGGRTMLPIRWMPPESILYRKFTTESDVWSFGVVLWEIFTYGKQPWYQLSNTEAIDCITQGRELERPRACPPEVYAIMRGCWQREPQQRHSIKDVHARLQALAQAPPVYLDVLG

SMILES | residual activity [1] [%] | residual activity [2] [%] | residual activity [3] [%] | residual activity [4] [%] | residual activity [5] [%] | residual activity [6] [%] | residual activity [7] [%] | residual activity [8] [%] | residual activity [9] [%] | residual activity [10] [%] | residual activity [11] [%] | residual activity [12] [%] | residual activity [13] [%] | residual activity [14] | residual activity [15] [%] | residual activity [16] | residual activity [17] [%] | residual activity [18] [%] | residual activity [19] [%] | residual activity [20] [%]
c1ccc(-c2n[nH]c3c2oc2ccccc23)cc1 | 82 | 96 | 76 | 83 | 58 | 32 | 2 | 45 | -3 | 97 | 73 | 86 | 71 | 99% (inactive) | 77 | 114% (inactive) | – | – | – | –
O=C1NC(=O)c2c1c1c3ccccc3[nH]c1c1[nH]c3cc(Br)ccc3c21 | 91 | 86 | 82 | 94 | 81 | 37 | 27 | 74 | 42 | 89 | 72 | 95 | 86 | 95% (inactive) | 90 | 96% (inactive) | 110 | 98 | 108 | 88
Nc1cccc(-c2cc3c(Oc4cccc(O)c4)ncnc3[nH]2)c1 | 71 | 78 | 0 | 18 | 1 | 61 | 6 | 74 | 44 | 27 | 3 | 76 | 6 | 100% (inactive) | 89 | 88% (inactive) | 101 | 17 | – | 31
O=C1NC(=O)/C(=C\c2ccc3nccnc3c2)S1 | 58 | 86 | 79 | 75 | 83 | 127 | 96 | 126 | 94 | 100 | 93 | 82 | 63 | 93% (inactive) | 92 | 82% (inactive) | 92 | 98 | 104 | 99
N#Cc1cnc2cnc(NCc3cccnc3)cc2c1Nc1ccc(F)c(Cl)c1 | -1 | 14 | 65 | – | – | 101 | 88 | 3 | 1 | 86 | 69 | – | 88 | – | 93 | – | 0 | 90 | – | 100
CN(C)c1ccc(/C=C2\C(=O)Nc3ccccc32)cc1 | 101 | 97 | 68 | 83 | 70 | 10 | 3 | 46 | 5 | 108 | 69 | 70 | 49 | 113% (inactive) | 87 | 110% (inactive) | 104 | 87 | 107 | 100
COc1cc2ncnc(Nc3ccc(Oc4ccccc4)cc3)c2cc1OC | 93 | 111 | 10 | – | – | 135 | 82 | 102 | 147 | 56 | 34 | 95 | 79 | 99% (inactive) | 73 | 92% (inactive) | 95 | 40 | 109 | 96
Cc1cc(Nc2nc(-c3ccccc3)nc3ccccc23)n[nH]1 | 25 | 67 | 4 | 77 | 6 | -2 | -1 | 1 | 0 | 30 | 2 | – | 4 | – | – | 74% (inactive) | 72 | 38 | – | 29
O=C1c2ccccc2-[n+]2ccc3c([nH]c4ccccc43)c21 | 89 | 86 | 74 | 90 | 78 | 83 | 47 | 89 | 89 | 75 | 75 | 96 | 95 | 93% (inactive) | 92 | 95% (inactive) | 90 | 77 | – | 92
